LMP1 NFkB inh – EBV LMP1-driven NF-kappaB luciferase reporter inhibitors, primary screen, cell-based, luminescence, single point | LMP1-induced NF-kappaB luciferase reporter cells | inhibition, % at 12.5 µM | 350,000 compounds, 0.69% hits | AID 504558, 2011; in the data active = inhibition above about 41%
TROY NFkB inh – inhibitors of TROY-driven NF-kB signaling, primary screen, Q293 LMP1-TROYcd cells, NF-kB luciferase, uHTS | Q293 LMP1-TROYcd NF-kB luciferase reporter, 4 h | inhibition, % at 10 µM | 360,000 compounds, 0.98% hits;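 active = compounds whose plate-normalised and pattern-corrected inhibition of the luciferase reporter signal at the single screening dose is 50% or more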
TWEAK Fn14 block – inhibitors of TWEAK-Fn14 signaling, primary screen, luciferase reporter cells, uHTS; TWEAK-stimulated Fn14 reporter cells, luciferase luminescence, 8 h; inhibition, % at 10 µM; 360,000 compounds, 2% hits; in the data active = inhibition above about 50%
TRPM1 prom inh – inhibitors of MITF-dependent TRPM1 promoter reporter, primary screen, cell-based, SK-MEL-5, single point, luciferase; SK-MEL-5 TRPM1 promoter luciferase, 24 h; inhibition, % at 12.5 µM; 330,000 compounds, 0.83% hits; AID 488899, 2010;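 active = mean inhibition across replicates of 60% or more, whatever share of single replicates reaches that level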
Peg3 prom inh – Peg3 promoter-driven luciferase inhibitors, primary screen, cell-based, HeLa, luciferase luminescence; HeLa PEG-Prom luciferase reporter, overnight; 360,000 compounds, 1.7% hits; inhibition, % at 20 µM;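 active = inhibition of at least 50% at 20 µM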
Shn3 3UTR inh – reduction of Shn3 3'UTR firefly luciferase signal, primary screen, Schnurri-3 inhibitor project, cell-based, Clone20 osteoblasts, set 2. inhibition, % at 12.5 µM. AID 588674, 2011. Clone20 osteoblast Shn3 3'UTR firefly luciferase, 24 h. 360,000 compounds, 0.52% hits;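 active = mean inhibition of at least 75% with every replicate also reaching 75%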
A number is an active result; . = inactive; / = no result shown. This is a sample that favours compounds with a hit; in the whole collection about 4.1% have one here.

SMILES | LMP1 NFkB inh | TROY NFkB inh | TWEAK Fn14 block | TRPM1 prom inh | Peg3 prom inh | Shn3 3UTR inh
CC(C)Cn1c(N)c(S(=O)(=O)c2cccs2)c2nc3ccccc3nc21 | . | 67 | . | . | . | .
COc1ccccc1OCC#CCNC1CCCCC1C (centres undefined) | . | . | . | . | . | .
Cc1ccc(N/C=C/C(=O)c2ccco2)c(O)c1 | . | . | 95 | . | . | .
CCC(C)NC(=O)c1cc(-c2ccc3c(c2)OCO3)on1 (centres undefined) | . | . | . | . | . | .
COc1ccccc1NC(=O)C(C)Sc1nnc2ccccn12 (centres undefined) | . | . | . | . | . | .
COC(=O)Nc1nn(-c2ccc(Cl)cc2)c(=O)c(C#N)c1C | . | . | . | . | . | .
CCCn1c(=O)n(C)c(=O)c2c(SCC(=O)NC34CC5CC(CC(C5)C3)C4)nc(CC(C)C)nc21 | . | . | . | 68 | . | .
CN1/C(=C\C(=S)NC(=O)c2cccc(Br)c2)C(C)(C)c2ccccc21 | . | . | 72 | . | . | .
O=S(c1cc(Cl)cc(Cl)c1O)c1cc(Cl)cc(Cl)c1O | / | 54.1 | . | / | / | /
CC(=O)Nc1ccc(S(=O)(=O)NNC(=O)c2cccc(Br)c2)cc1 | . | . | . | . | . | .
CCCCNc1c(-c2ccc(-c3cccc(Cl)c3)cc2)nc2ccccn12 | . | . | . | . | . | .
COc1cccc(/C=C2\SC(=S)N(CCCC(=O)N3CCCCC3CCO)C2=O)c1 (centres undefined) | . | . | . | . | 64 | .
O=c1c2ccccc2sn1-c1cccc(Cl)c1 | . | . | . | / | . | .
O=C(Nc1ccc(S(=O)(=O)N2CCOCC2)cc1)c1ccc([N+](=O)[O-])s1 | . | . | . | 84 | . | .
C[C@H](CO)N1C[C@H](C)[C@@H](CN(C)S(=O)(=O)c2ccccc2)Oc2ccc(NC(=O)Nc3ccc(C(F)(F)F)cc3)cc2C1=O | . | . | 61 | . | . | .
CCN(CC)S(=O)(=O)c1cc(NC(=O)C2CCN(c3ncnc4sc(C)c(C)c34)CC2)ccc1Cl | . | 64 | 97 | 64 | 67 | 89
O=c1c2ccccc2sn1-c1ccccc1 | . | . | . | . | 65 | .
O=C(CN(Cc1ccccc1)S(=O)(=O)c1ccccc1)N/N=C/c1ccccc1C(=O)O | . | . | . | . | . | .
C[C@@H]1[C@@H](Sc2ccccc2)CC(=O)O[C@@H]1c1ccc(-c2ccccc2)cc1 | . | . | . | . | 97 | .
CCCC(C(=O)NC(C)(C)C)N(Cc1ccc(F)cc1)C(=O)c1snc(C(N)=O)c1N (centres undefined) | . | . | . | . | 97.3 | .
CCCCC(=O)NC(c1ccc(C(C)C)cc1)c1ccc2cccnc2c1O (centres undefined) | 50 | . | . | 70 | 53 | .
O=C(NC(=S)Nc1nc2ccccc2s1)c1ccco1 | . | . | . | . | . | .
CC(C)NC(=O)c1cnc(N2CCN(c3ccccn3)CC2)c2ccccc12 | . | . | . | . | . | .
N/C(=N\OC(=O)c1cc(Br)ccc1Cl)c1ccccn1 | . | . | . | . | . | .
COc1cc2sc3ccc(-c4ccc(CN5CCOCC5)cc4)cc3c(=O)c2cc1OC | . | . | . | . | 99 | .
SMILES | LMP1 NFkB inh | TROY NFkB inh | TWEAK Fn14 block | TRPM1 prom inh | Peg3 prom inh | Shn3 3UTR inh
Cn1c(CSCc2ccc(F)cc2)nnc1SCC(=O)N1CCN(c2ccccc2)CC1 | . | . | . | . | . | .
Cc1sc2ncnc(N3CCC(C(=O)Nc4cc(S(C)(=O)=O)ccc4Cl)CC3)c2c1C | . | . | . | . | . | .
CCOc1ccc(CNC(=O)C2CCCN(S(C)(=O)=O)C2)cc1OC (centres undefined) | . | . | 92 | . | . | .
COc1ccc(C(=O)N2CCN(c3ccc(C(C)=O)cc3)CC2)cc1S(=O)(=O)N1CCCC1 | . | . | . | . | . | .
CC(C)c1ccc(CN2CCSCC2)cc1 | . | . | . | . | . | .
C=CCn1c(SCC(=O)O)nc2sc(CC)cc2c1=O | . | . | . | . | . | .
CCOC(=O)C1CCCN(C(=O)c2ccc(OC(C)=O)cc2)C1 (centres undefined) | . | . | . | . | . | .
O=C(Nc1ccccc1N1CCOCC1)c1ccc([N+](=O)[O-])s1 | . | . | . | 81 | . | .
CCN(CC)C(=O)C1CCCN(C(=O)c2cc(COc3ccc4ncccc4c3)on2)C1 (centres undefined) | . | . | . | . | . | .
CC(C)CNC(=S)NC(=O)c1ccc(Cl)cc1Cl | . | . | . | . | . | .
CN(C)CCOC(=O)/C(=C/c1cn(C)c2ccccc12)NC(=O)c1ccccc1 | . | . | . | . | . | .
O=C(Nc1nc(-c2nc3ccccc3s2)cs1)c1ccc(S(=O)(=O)N2CCOCC2)cc1 | . | 64 | 78 | . | . | .
CCCn1cnc2cc(NCc3ccc(Br)cc3)ccc21 | . | . | . | . | . | .
O=C1C=CC2(C=C1)O[C@H](Cc1ccccc1)[C@@H](Cc1ccccc1)O2 | 86.8 | 86.9 | 107.0 | 96.7 | 108.3 | 97.1
CC(C)CNC(=O)C1(C)CCCN1Cc1ccccc1OC(F)F (centres undefined) | / | . | . | / | . | .
Oc1c(CN2CCOCC2)cc(COCc2ccccc2)c2cccnc12 | 76.0 | . | . | 84.6 | . | 89.6
CN(C)/N=C/C=C1\CCC/C(=C\c2ccc(F)c(F)c2)C1=O | . | . | 87 | . | . | .
O=C1CSc2ccc(C(=O)Nc3cccc(S(=O)(=O)Nc4ccc(Br)cc4)c3)cc2N1 | . | 82 | 98 | . | . | .
Cc1ccc(-c2ccccc2)n1-c1ccc(C(=O)O)cc1 | . | . | . | . | . | .
O=C(Nc1nc(-c2ccccc2)c(-c2ccccc2)s1)c1ccc(S(=O)(=O)N2CCCC2)cc1 | . | . | . | . | . | .
CCN(CC(=O)Nc1ccc2c(c1)OCCO2)C(=O)c1ccc(C(F)(F)F)cc1 | . | . | . | . | . | .
COc1ccccc1CN(Cc1nc2ccccc2c(=O)[nH]1)C(=O)Nc1ccccc1 | . | . | . | . | . | .
O=C(N/N=C/c1ccccn1)c1cc(-c2ccc(Br)cc2)nc2ccccc12 | . | . | 100 | 66 | 75 | .
